# Screening data (PubChem)
# Shown are actives, neighbours in structure and some others; about 3.5% of the full set was active somewhere.
# Platelet DG rel = platelet dense granule release activity; human platelet-rich plasma, SFLLRN dense granule ATP release, luminescence; inhibition, %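 (compounds screened at 7.5 µM in platelet-rich plasma)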; 300,000 tested, 0.22% active; AID 1663;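 active = mean replicate score, as percent of positive control, at or above 50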
# C8 TRAIL sens = sensitizes caspase-8 expressing cells to TRAIL; NB7+C8 cells + TRAIL, ATPlite viability luminescence; inhibition (viability loss, TRAIL sensitization), % at 10 µM; 360,000 tested, 1% active; AID 624354;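 active = compounds causing at least 50% loss of cell viability in the single-dose screen, relative to plate controls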
# PPC-1+TRAIL kill = compounds killing PPC-1 cancer cells with TRAIL present (potentiator screen, no TRAIL-free arm) | PPC-1 cells + TRAIL, ATPLite viability luminescence | cell killing (% activity), % at 4 µM or 5 µM | 220,000 tested, 0.41% active | AID 1443;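 active = cell killing above 50% in the first pass at 4 µM, then a duplicate retest at 5 µM averaging 50% or more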;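 also: plate controls were cells with TRAIL plus DMSO for no effect and medium-only wells lacking cells for full effect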
# TROY signal inh = inhibitors of TROY-dependent NF-kB signaling; 360,000 tested, 0.98% active; Q293 LMP1-TROYcd NF-kB luciferase reporter, 4 h; AID 1347056; inhibition, % at 10 µM;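 active = compounds whose plate-normalised and pattern-corrected inhibition of the luciferase reporter signal at the single screening dose is 50% or more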
# TWEAK-Fn14 inh = blocks TWEAK-Fn14 interaction in a reporter cell assay; TWEAK-stimulated Fn14 reporter cells, luciferase luminescence, 8 h; inhibition, % at 10 µM; 360,000 tested, 2% active; AID 1159606; in the data active = inhibition above about 50%
# HSP90 refold inh = inhibitors of HSP90 luciferase refolding in rabbit reticulocyte lysate; 290,000 tested, 0.91% active; inhibition, % at 5.6 µM; AID 1789; luciferase refolding luminescence, 3 h;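 active = inhibition above the screen-wide mean plus 3 SD, computed separately per campaign, cut at about 16% in these data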;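 also: 0% = DMSO wells and 100% = 60 µM geldanamycin wells; inhibitors lower the luminescence because luciferase stays unfolded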
# * hit, by the source's call; ? = inconclusive; . = not tested or not shown.
SMILES,Platelet DG rel,C8 TRAIL sens,PPC-1+TRAIL kill,TROY signal inh,TWEAK-Fn14 inh,HSP90 refold inh
CC(C)=NNc1nc(-c2ccc(N3C(=O)CCC3=O)cc2)cs1,7.0,4.5,19.4,-14.6,-32.8,-0.7
CCOc1cc(/C=C2\CN(C)C/C(=C\c3ccc(O)c(OCC)c3)C2=O)ccc1O,4.2,-6.9,.,28.2,103.5*,10.3
Cc1ccc(CS(=O)(=O)c2ncn[nH]2)cc1,-4.2,-3.6,-3.6,7.3,0.7,0.2
Cc1ccc(S(=O)(=O)NC(CC(C)C)C(=O)Nc2ccncc2)cc1 (centres undefined),-0.3,4.9,.,-12.3,-1.8,.
C[C@H](CO)N1C[C@H](C)[C@@H](CN(C)S(=O)(=O)c2ccccc2)Oc2ccc(NC(=O)Nc3ccc(C(F)(F)F)cc3)cc2C1=O,.,23.2,.,36.2,60.9*,.
COc1ccc(C)cc1NC(=O)COC(=O)C1COc2ccccc2O1 (centres undefined),.,3.2,.,15.2,2.6,.
CCCNC(=O)c1ccc(S(=O)(=O)c2ccc(OC)cc2)c([N+](=O)[O-])c1,-0.4,12.3,.,23.4,71.7*,-0.6
O=C(N/N=C/c1ccc2c(c1)OCO2)c1cccs1,6.6,41.2,29.2,-32.0,-8.9,3.8
CCOc1ccc(CN(C)C(=O)[C@H](Cc2ccccc2)NC(=O)OCc2ccccc2)cc1OC,13.2,50.6*,.,18.6,10.0,-3.4
NC(=O)CCS(=O)(=O)CCN1CCCCC1,1.3,-3.0,13.9,-6.0,-8.9,1.4
Cc1cccc(/N=C/c2c(O)n(Cc3ccc4c(c3)OCO4)c(=O)c3ccccc23)n1,9.1,-0.5,-4.4,-3.2,43.7,0.8
COCCNC(=O)CN(Cc1ccccc1)S(=O)(=O)c1ccc2nc(C)sc2c1,-1.5,-22.7,.,5.7,0.7,-3.8
O=S(Cc1ccc(Br)cc1)Cc1nnc(SCc2ccc(Cl)cc2)n1-c1ccccc1 (centres undefined),-1.6,8.0,8.6,31.2,55.4*,0.0
CN(C)S(=O)(=O)c1cccc(CNCC2COc3ccccc3O2)c1 (centres undefined),1.8,-6.8,.,-17.1,-23.4,0.3
Cc1nc(SCC(=O)N2CCN(c3ccccc3)CC2)c2oc3ccccc3c2n1,0.7,9.7,-3.1,24.0,52.3*,1.2
CC(=O)c1sc(Nc2nc3ccc(F)cc3s2)nc1C,-4.3,35.3,33.7,-28.3,-86.1,2.2
CCOC(=O)CNC(=O)CSc1nnc(SCC(=O)NCC(=O)OCC)s1,9.5,7.2,26.7,3.2,3.8,-0.2
CCOC(=O)C1CCCN(S(=O)(=O)c2ccc(-c3cc(C)no3)s2)C1 (centres undefined),7.6,21.7,.,0.8,-13.7,-4.2
CC1=C(C(=O)N2CCCCCC2)CC(CC(=O)NCC2CCCCC2)C(=O)N1Cc1ccc(F)cc1 (centres undefined),.,6.9,.,4.9,0.6,.
CC(=O)Nc1cccc(C(=O)/C=C/c2ccc(F)cc2)c1,2.2,4.1,14.5,-19.4,71.5*,0.1
Cc1ccc(NC(=O)CSc2ccccc2NC(=O)c2ccccc2)cc1Cl,11.0,-0.9,17.3,-63.5,-40.2,-1.7
COc1ccc(C(=O)N/N=C/c2ccccn2)cc1OC,1.0,-3.3,6.8,-27.5,-14.3,3.7
CC1(C)CC(=O)C=C(NC2=CC3OC(c4ccccc4)OCC3OC2=O)C1 (centres undefined),?,-0.2,3.2,17.0,76.2*,0.4
CCOCc1nnc(NC(=O)C2CCN(C(=O)C3CC(=O)N(c4ccc(C)cc4)C3)CC2)s1 (centres undefined),3.3,-2.4,.,-15.8,4.5,-3.6
Cc1ccc(CS(=O)(=O)c2ccc(C(=O)N3CCN(c4ccccn4)CC3)cc2[N+](=O)[O-])cc1,6.9,14.9,9.8,41.5,50.3*,-0.3
SMILES,Platelet DG rel,C8 TRAIL sens,PPC-1+TRAIL kill,TROY signal inh,TWEAK-Fn14 inh,HSP90 refold inh
CCCOc1ccc(-c2cc3onc(-c4ccccc4)c3c(=O)n2C)cc1,.,38.9,.,81.4*,89.0*,.
COc1ccc(C(O)c2nc(-c3cccc4cccnc34)cs2)cc1 (centres undefined),.,-5.0,.,-19.9,11.3,.
COc1cccc(NC(=O)c2ccc(OC(F)(F)F)cc2)c1,27.3,49.5*,.,-38.3,-17.1,.
Cc1cccc2sc(N(CCN(C)C)C(=O)/C=C/c3cccs3)nc12,-8.1,12.4,16.6,3.9,33.8,-1.4
CCOC(=O)C1=C[C@@H](C(C)(C)C)N(S(=O)(=O)c2ccc(C)cc2)[C@H]1c1ccc(F)cc1,.,20.2,.,23.3,9.0,.
CCN(CC)c1ccc(/C=C2\C(=O)N(c3nnc(C)c(=O)[nH]3)N=C2C)cc1,-12.9,-6.3,22.3,-20.4,74.8*,0.0
CNC(=S)Nc1ccc(-c2nc3ccc(C)cc3s2)cc1,2.5,47.5,40.1,13.3,49.0,1.3
O=C(CCl)N(c1ccccc1)C1CCS(=O)(=O)C1 (centres undefined),7.4,27.7,18.4,4.7,52.9*,7.0
CN(C)c1ccc(C(=O)/C=C/c2ccco2)cc1,7.2,54.4*,6.5,-41.7,-9.2,6.5
O=C(/C=C/c1ccc(S(=O)(=O)N2CCOCC2)cc1)NCCc1ccc(C(F)(F)F)cc1,.,7.8,.,31.1,8.7,.
Cc1c(NC(=O)COc2ccc3ccccc3c2)c(=O)n(-c2ccccc2)n1C,4.8,.,.,.,.,-1.9
Cc1cc(C(=O)N2CCCC(N3CCN(c4cccc(Cl)c4)CC3)C2)nc(C)n1 (centres undefined),1.3,-2.8,.,-20.8,21.5,-1.1
Cc1cccc(NC(=O)CNC(=O)Cn2cc(C(F)(F)F)cc(Cl)c2=O)c1C,.,-6.7,.,-13.7,-0.6,.
CC1(Cc2ccc(F)cc2)C(=O)Nc2ccc(-c3cccnc3)cc21 (centres undefined),.,-2.5,.,24.7,64.4*,.
Cc1ccsc1C(=O)N/N=C/c1ccc2c(c1)OCO2,65.6*,28.9,24.8,-1.9,55.1*,8.9
COc1cc(NC(=O)c2nccnc2N)cc(C(=O)Nc2cccc(C(F)(F)F)c2)c1,0.9,6.2,3.1,-21.6,-73.2,.
COc1ccc(Oc2ccc(C(F)(F)F)cc2N)cc1,-5.4,11.5,27.4,-32.6,-11.5,-3.5
CCc1ccc(NC(=O)CN2CCCN(S(=O)(=O)c3ccc(F)cc3)CC2)cc1,-1.0,12.3,.,8.2,8.1,1.2
CCNc1nc(NCC)nc(N(C#N)C(C)C)n1,3.3,-6.9,5.8,-7.1,76.1*,-0.9
COc1ccc(C2CC(c3cccs3)=NN2C(=O)CSC2=NN3CCCC(=O)N=C3S2)cc1 (centres undefined),0.9,26.8,14.0,-24.6,13.5,0.8
Cc1ccc2oc(-c3ccc(NC(=O)c4cccnc4)cc3)nc2c1,1.0,19.4,-6.0,13.3,56.2*,-5.0
CC1(C)N=C(N)N=C(N)N1c1cccc(C#N)c1,.,81.5*,.,-11.7,6.2,.
C#CCNC(=O)C[C@@H]1C[C@@]2(C(=O)OCC)CCC=C2N(CCC2=CCCCC2)C1=O,.,4.0,.,-20.5,-9.1,.
O=C(COC(=O)c1ccc2c(c1)OCCO2)Nc1cccc(S(=O)(=O)N2CCOCC2)c1,2.7,3.8,6.0,56.2*,26.1,-2.1
